Compound activity deposited in PubChem by several laboratories.
The list is not random: actives were taken first. Their share in the collection is about 3.6%.
MITF act: MITF TRPM1 promoter activation in melanoma cells | SK-MEL-5 TRPM1-promoter luciferase, 24 h; % of positive control, neutral wells = 0 | activation, % at 12.5 µM | hit rate 0.75% among 300,000;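 active = mean activation of at least 80% with every replicate also reaching 80%; inconclusive = mean reaches 80% but some replicate falls short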
PHOSPHO1 block: inhibitors of human PHOSPHO1 phosphatase; inhibition, % at 13.3 µM; Q8TCT1; hit rate 1.1% among 290,000; recombinant PHOSPHO1, absorbance phosphatase assay; in the data active = inhibition above about 60%
Target sequence (Q8TCT1 whole entry, looked up): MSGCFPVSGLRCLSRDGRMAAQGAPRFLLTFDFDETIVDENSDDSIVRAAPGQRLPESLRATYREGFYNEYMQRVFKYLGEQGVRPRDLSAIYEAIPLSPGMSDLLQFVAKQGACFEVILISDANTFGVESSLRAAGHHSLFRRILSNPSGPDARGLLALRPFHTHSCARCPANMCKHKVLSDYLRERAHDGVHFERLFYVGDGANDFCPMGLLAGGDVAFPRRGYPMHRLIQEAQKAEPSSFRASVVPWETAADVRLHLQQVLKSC
Wnt act: activates Wnt/beta-catenin signaling in a reporter cell assay; activation, % at 9.35 µM; hit rate 1.2% among 300,000; activator, plate reader; in the data active = activation above about 30%, passing the limit was not always enough; inconclusive = no clear call, values can overlap the other calls
esBAF inh: blocks esBAF chromatin remodeling in mouse ES cells | reporter increase, % at 12.5 µM | AID 602393 | hit rate 2% among 350,000 | Bmi1-luciferase knock-in reporter, 24 h; 100% = twice the neutral-well signal; in the data active = activation above about 40%; inconclusive = no clear call, values can overlap the other calls;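 note: a rise in the Bmi1 reporter signal indicates esBAF inhibition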
A3G deaminase: blocks human APOBEC3G single-stranded DNA deamination | Q9HC16 | recombinant A3G, ssDNA deamination FAM/TAMRA fluorescence | inhibition, % at 20 µM | hit rate 0.28% among 330,000;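 active = inhibition of at least 40% at 20 µM, with no more than 30% in the related APOBEC3A deaminase screen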
A3A deaminase: human APOBEC3A DNA deaminase inhibition; hit rate 0.41% among 330,000; AID 493011; P31941; inhibition, % at 20 µM; recombinant A3A, FAM/TAMRA ssDNA deamination fluorescence;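 active = at least 40% inhibition at 20 µM here, with at most 30% in a related deaminase screen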
Target sequence (P31941 whole entry, looked up): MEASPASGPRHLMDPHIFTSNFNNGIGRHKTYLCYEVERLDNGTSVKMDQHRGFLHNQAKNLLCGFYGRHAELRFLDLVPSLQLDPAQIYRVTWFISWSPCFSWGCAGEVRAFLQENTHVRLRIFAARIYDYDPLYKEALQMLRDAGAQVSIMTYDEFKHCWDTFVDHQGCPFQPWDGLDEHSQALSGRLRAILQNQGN
Each line names hits and unclear results; the compound was inactive in the other large screens.

S=C(N/N=C/c1ccc(Cl)cc1)N1CCOCC1	none (no result: Wnt act)
Cc1ccc(NC(=S)NC(=O)C2CCC2)cc1C	MITF act 112.7, esBAF inh 84.0
CCCc1cn(CC[C@@H]2CC[C@H](NC(=O)C3CCCCC3)[C@H](CO)O2)nn1	none (no result: MITF act, PHOSPHO1 block, Wnt act, A3G deaminase, A3A deaminase)
COc1cc(NC(=O)C2CCCN(c3ncnc4c3nc3n4CCCCC3)C2)cc(OC)c1OC (stereo unspecified)	none
C=CCn1c(-c2csc(-c3ccccc3)n2)n[nH]c1=S	none
Fc1cccc(/C=N/Nc2nc3ccccc3[nH]2)c1	none (no result: MITF act, esBAF inh)
Cc1ccc(F)cc1NC(=O)CCc1c(C)nn(-c2ccc(N3CCCCC3)nn2)c1C	esBAF inh 65.0
CC(C)c1ccc(C(=O)NC2=NCCS2)cc1	Wnt act 44.5
CCN(C(=O)c1cc2c(=O)n3ccccc3nc2n1C)C1CCCCC1	none
CCOC(=O)/C(=C\Nc1ccc(OCc2ccccc2)cc1)NC(=O)c1ccccc1	none (no result: MITF act, PHOSPHO1 block, esBAF inh, A3G deaminase, A3A deaminase)
O=C(O)CSc1ncccn1	none
O=C(c1ccc(Cl)c(S(=O)(=O)N2CCOCC2)c1)N1CCCC1	none
CC(C)CC#Cc1cnc2c(c1)C(=O)N([C@H](C)CO)C[C@@H](C)[C@H](CN(C)Cc1ccc3c(c1)OCO3)O2	none (no result: MITF act, PHOSPHO1 block, Wnt act, A3G deaminase, A3A deaminase)
O=C(c1ccco1)N1CCN(c2nc3ccsc3c(=O)s2)CC1	none
CCC(c1nnc(SCc2nc3ccccc3s2)n1Cc1ccccc1)N(C)C (stereo unspecified)	esBAF inh 69.9 (no result: Wnt act)
O=C(O)c1ccc(COc2ccc3ccccc3c2)o1	Wnt act 50.8 (no result: esBAF inh)
COc1cccc(NC(=O)CSc2nnc(-c3cccc(OC(C)C)c3)n2N)c1	PHOSPHO1 block 88
COC(=O)CSc1nc2ccc(C)cc2cc1C#N	Wnt act 67.1 (no result: esBAF inh)
COc1ccc(S(=O)(=O)N(C)C[C@@H]2OCCCC[C@@H](C)Oc3ccc(NC(=O)Nc4c(C)noc4C)cc3C(=O)N([C@@H](C)CO)C[C@@H]2C)cc1	none (no result: MITF act, PHOSPHO1 block, Wnt act, A3G deaminase, A3A deaminase)
O=C(CCNC(=O)c1ccccc1Cl)Nc1nc(-c2ccccc2Cl)cs1	esBAF inh 55.1
CN(C(=O)/C=C/c1ccccc1)C1CCS(=O)(=O)C1 (stereo unspecified)	none (no result: esBAF inh)
CC(=O)c1cc(C#N)c(SCc2ccc([N+](=O)[O-])cc2)nc1C	none (no result: esBAF inh)
C=CCN1C(=O)[C@@H]2Cc3c([nH]c4ccccc34)C(c3cc(OC)c(OC)c(OC)c3)N2C1=S (stereo partly specified)	none
C[C@@H]1CN([C@@H](C)CO)S(=O)(=O)c2ccc(C#CC3CC3)cc2O[C@H]1CN(C)C(=O)C1CC1	none (no result: MITF act, PHOSPHO1 block, Wnt act, A3G deaminase, A3A deaminase)
CC(C)OCCCn1c(=NC(=O)c2ccncc2)c(C#N)cc2c(=O)n3ccccc3nc21	PHOSPHO1 block 98 (no result: Wnt act)
CCCNC(=O)C[C@H]1CC[C@@H]2[C@H](COC[C@H](O)CN2C(=O)Nc2ccc3c(c2)OCO3)O1	none (no result: MITF act, PHOSPHO1 block, Wnt act, A3G deaminase, A3A deaminase)
CCN(CC)c1nc(C)nc2c1cnn2CCc1ccccc1	MITF act 89.1, esBAF inh 80.0 (no result: Wnt act)
O=C(O)c1cccc(N/N=C/c2cc(Br)cc(Br)c2O)c1	esBAF inh 77 (no result: Wnt act)
c1ccc(-c2ccc(-c3nccc4ccccc34)[nH]2)cc1	none (no result: MITF act, Wnt act, esBAF inh, A3G deaminase, A3A deaminase)
CCN1CCc2c(OCC(=O)Nc3ccc(C)cc3)cccc2C1=O	PHOSPHO1 block 62
CSCCC(NC(=O)c1ccco1)C(=O)NCC1CCCCC1 (stereo unspecified)	none (no result: PHOSPHO1 block)
O=C(NC1CCCC1)c1cccc(Cl)c1	none (no result: esBAF inh)
Oc1ccccc1C1=Nc2nc3ccccc3n2C(c2ccccc2)C1 (stereo unspecified)	esBAF inh 49 (no result: Wnt act)
O=C(c1ccco1)N1CCN(Cc2ccc(Cl)cc2)CC1	none
O=C(Nc1ccc(-c2nc3ccccc3o2)cc1)c1cccnc1	Wnt act 42, esBAF inh 50
